# Activity calls are given as the source filed them.
# Experiments:
# [1] = system: Plasmodium falciparum Sir2 (PF13_0152, Sir2A); assay: Plasmodium falciparum Sir2A binding compounds – biochemical, small-molecule microarray, 635 nm fluorescence, primary screen (AID 1098); settings: fluorescence 635 nm, higher = more signal;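 further: score merges spot fluorescence intensity with its signal-to-noise ratio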
# [2] = probe aDKK1 binding to arrayed compounds – biochemical, biotinylated probe, 635/667 nm fluorescence, primary screen (AID 1099); settings: small-molecule microarray, higher = more signal;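 further: score merges 667nm spot fluorescence with signal to noise across triplicate slides; reference of the scale not given here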
# [3] = probe aCHRDL2 binding to arrayed compounds – biochemical, biotinylated probe, 635/667 nm fluorescence, primary screen (AID 1100); settings: small-molecule microarray, higher = more signal
# [4] = change in splice reporter luminescence, either direction, cell-based, HEK293, spliceosome inhibition project, primary screen (AID 1101); settings: HEK293 splicing luciferase reporter, 24 h, higher = more signal, called active from +8 up or from −8 down;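 further: HEK293 cells carrying a splicing-competent luciferase reporter gene; test concentration not given here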
# [5] = target: Fibroblast growth factor 10 (Homo sapiens) (UniProt O15520); assay: compounds binding fibroblast growth factor 10 – biochemical, small-molecule microarray, 635 nm fluorescence, primary screen (AID 1102); settings: FGF10 binding, fluorescence 635 nm, higher = more signal
# Sequence of Fibroblast growth factor 10 (Homo sapiens) (O15520 whole entry, looked up): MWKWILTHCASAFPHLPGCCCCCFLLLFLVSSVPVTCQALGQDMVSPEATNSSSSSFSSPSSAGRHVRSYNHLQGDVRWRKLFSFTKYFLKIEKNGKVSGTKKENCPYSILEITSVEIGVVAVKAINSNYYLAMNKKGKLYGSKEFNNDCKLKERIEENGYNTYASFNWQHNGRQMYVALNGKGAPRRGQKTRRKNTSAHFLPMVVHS
# [6] = system: glycogen synthase kinase-3 (GSK3A per assay name; protocol says GSK3B); assay: compounds binding glycogen synthase kinase-3 – biochemical, small-molecule microarray, 635 nm fluorescence, GSK3A, primary screen (AID 1103); settings: fluorescence 635 nm, higher = more signal; further: the record names both GSK3A and GSK3B
# [7] = target: Epidermal growth factor receptor (Homo sapiens) (UniProt P00533); assay: compounds binding epidermal growth factor receptor – biochemical, small-molecule microarray, 635 nm fluorescence, primary screen (AID 1104); settings: EGFR binding, higher = more signal;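 further: score merges 667 nm emission intensity with spot signal to noise over triplicate slides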
# Sequence of Epidermal growth factor receptor (Homo sapiens) (P00533 whole entry, looked up): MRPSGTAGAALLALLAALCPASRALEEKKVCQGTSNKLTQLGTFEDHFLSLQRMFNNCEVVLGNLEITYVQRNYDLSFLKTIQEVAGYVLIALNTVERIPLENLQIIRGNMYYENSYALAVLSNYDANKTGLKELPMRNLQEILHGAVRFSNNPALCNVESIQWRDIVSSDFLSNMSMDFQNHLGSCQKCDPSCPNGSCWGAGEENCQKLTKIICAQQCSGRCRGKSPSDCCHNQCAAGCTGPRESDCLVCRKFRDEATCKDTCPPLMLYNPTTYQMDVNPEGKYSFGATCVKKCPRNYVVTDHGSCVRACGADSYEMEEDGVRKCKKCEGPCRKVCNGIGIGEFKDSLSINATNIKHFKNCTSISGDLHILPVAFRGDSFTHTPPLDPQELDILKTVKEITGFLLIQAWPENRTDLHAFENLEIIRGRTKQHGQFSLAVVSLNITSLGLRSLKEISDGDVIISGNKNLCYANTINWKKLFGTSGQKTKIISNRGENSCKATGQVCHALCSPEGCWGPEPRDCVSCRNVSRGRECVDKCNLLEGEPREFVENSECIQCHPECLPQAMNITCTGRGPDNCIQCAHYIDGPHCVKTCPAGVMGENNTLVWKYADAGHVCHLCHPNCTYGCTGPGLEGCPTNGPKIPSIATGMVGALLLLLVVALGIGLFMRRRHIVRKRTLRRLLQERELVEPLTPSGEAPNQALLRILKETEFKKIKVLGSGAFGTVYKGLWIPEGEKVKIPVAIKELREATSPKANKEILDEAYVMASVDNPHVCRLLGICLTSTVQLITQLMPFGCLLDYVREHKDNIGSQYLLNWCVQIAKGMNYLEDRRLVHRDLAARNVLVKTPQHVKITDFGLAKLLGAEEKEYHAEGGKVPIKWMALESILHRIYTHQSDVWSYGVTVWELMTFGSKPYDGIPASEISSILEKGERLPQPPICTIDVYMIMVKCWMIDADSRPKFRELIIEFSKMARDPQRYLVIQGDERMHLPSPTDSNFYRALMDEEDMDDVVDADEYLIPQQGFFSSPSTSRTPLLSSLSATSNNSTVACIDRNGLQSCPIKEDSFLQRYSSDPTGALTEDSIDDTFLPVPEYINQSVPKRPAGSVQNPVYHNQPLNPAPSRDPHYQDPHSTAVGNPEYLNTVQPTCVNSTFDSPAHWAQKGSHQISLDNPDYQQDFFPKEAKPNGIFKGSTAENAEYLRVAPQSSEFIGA
# [8] = target: Follistatin-related protein 3 (Homo sapiens) (UniProt O95633); assay: compounds binding follistatin-related protein 3 – biochemical, small-molecule microarray, 635 nm fluorescence, primary screen (AID 1105); settings: FSTL3 binding, higher = more signal;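 further: score merges emission near 667 nm and signal to noise per printed spot across three slides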
# Sequence of Follistatin-related protein 3 (Homo sapiens) (O95633 whole entry, looked up): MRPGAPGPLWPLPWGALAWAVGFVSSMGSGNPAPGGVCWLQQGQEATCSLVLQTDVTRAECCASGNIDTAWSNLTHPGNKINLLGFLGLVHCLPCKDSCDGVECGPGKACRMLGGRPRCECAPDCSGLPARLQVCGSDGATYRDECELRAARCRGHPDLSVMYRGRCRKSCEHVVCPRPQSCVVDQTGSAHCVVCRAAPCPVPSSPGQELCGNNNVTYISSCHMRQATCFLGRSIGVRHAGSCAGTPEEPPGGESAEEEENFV
# [9] = target: Dickkopf-related protein 1 (Homo sapiens) (UniProt O94907); assay: small molecules binding DKK1 protein – biochemical, small-molecule microarray, 635 nm fluorescence scan, primary screen (AID 1106); settings: higher = more signal;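 further: score merges emission near 667 nm with signal to noise over three replicate slides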
# Sequence of Dickkopf-related protein 1 (Homo sapiens) (O94907 whole entry, looked up): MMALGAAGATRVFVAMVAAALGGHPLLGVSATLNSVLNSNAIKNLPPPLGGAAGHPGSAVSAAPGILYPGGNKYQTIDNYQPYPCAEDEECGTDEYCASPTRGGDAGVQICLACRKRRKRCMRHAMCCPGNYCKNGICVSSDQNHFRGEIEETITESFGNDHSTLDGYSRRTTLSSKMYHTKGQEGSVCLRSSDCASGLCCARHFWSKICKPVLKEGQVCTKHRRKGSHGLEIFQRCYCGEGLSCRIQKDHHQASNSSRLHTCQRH
# [10] = system: Inhibin beta A chain (activin A); assay: small molecules binding activin A – biochemical, small-molecule microarray, 635 nm fluorescence scan, primary screen (AID 1107); settings: INHBA, higher = more signal;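 further: mouse activin A protein probed at 4.33 µg/mL on printed slides; score merges bound-protein fluorescence near 667 nm with spot signal-to-noise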
Compound,composite z-score [1],composite z-score [2],composite z-score [3],z-score [4],composite z-score [5],composite z-score [6],composite z-score [7],composite z-score [8],composite z-score [9],composite z-score [10]
COCCOC(=O)N1C(=O)[C@@]2(c3cc(C#CC4=CCCCC4)ccc31)[C@H](c1ccccc1OCCO)N1[C@H](c3ccccc3)[C@H](c3ccccc3)OC(=O)[C@H]1[C@@H]2C(=O)N1CCCCCCC1,1.17,1.18,-0.624,-0.262 (inactive),1.04,1.26,0.173,0.974,0.818,0.451
CCCC[C@@H]1C[C@H]1[C@@H](NC(=O)Cc1ccccc1)c1ccc(-c2ccccc2)cc1,-0.146,-0.0423,0.712,-1.26 (inactive),0.0191,0.117,0.172,0.135,-0.46,0.685
COc1ccc(NC(=O)O[C@H]2[C@H](OC(=O)Nc3ccccc3)[C@@H](OC(=O)Nc3ccccc3)[C@@H](OC)O[C@@H]2CO)cc1,1.55,0.25,0.39,-1.67 (inactive),1.5,1.31,0.0729,0.83,0.396,0.385
COCCOC(=O)N1C(=O)[C@@]2(c3cc(C#Cc4ccc(OC)cc4)ccc31)[C@H](C(=O)Nc1nc3ccccc3s1)[C@H]1C(=O)O[C@H](c3ccccc3)[C@H](c3ccccc3)N1[C@@H]2c1ccc(OCCO)cc1,0.557,-0.135,-0.571,-0.653 (inactive),1.37,1.28,0.654,1.38,0.901,0.0865
[N-]=[N+]=Nc1ccccc1C[C@]1(C(N)=O)N=C(c2ccc(OCCCO)cc2)O[C@H]1c1ccccc1N=[N+]=[N-],0.902,0.504,0.676,-1.82 (inactive),0.856,0.966,0.188,-0.0523,-0.442,1.25
[N-]=[N+]=Nc1ccccc1C[C@]1(C(=O)N2CCOCC2)N=C(c2ccc(OCCCO)cc2)O[C@H]1c1ccccc1,1.11,1.45,1.03,-0.963 (inactive),1.16,1.29,0.307,1.01,1.93,0.52
CCOC(=O)C1CCCCN1 (stereo not given),0.19,1.06,-0.193,-0.283 (inactive),0.946,0.682,0.403,0.653,0.516,-0.104
CN1C(=O)C2C=CC(C(O)c3ccccn3)N(N(c3ccccc3)c3ccccc3)C2C1=O (stereo not given),1.44,-0.16,0.711,0.527 (inactive),0.62,0.19,0.22,0.273,-0.0644,0.79
C=CC[C@]1(C(=O)O)COC(c2ccc(OCCCO)cc2)=N1,1.58,-0.133,0.568,-0.565 (inactive),-0.0346,0.156,0.0943,0.406,0.117,0.888
CN(C)C(=O)[C@]1(CCS(=O)(=O)c2ccccc2)N=C(c2ccc(OCCCO)cc2)O[C@@H]1c1ccccc1N=[N+]=[N-],1.78,0.774,0.923,-2.08 (inactive),1.42,0.581,0.564,1.45,0.553,1.33
O=C(NCC(F)(F)F)[C@@H]1c2ccccc2C(=O)N(Cc2ccccc2C(F)(F)F)[C@H]1c1ccc(CO)cc1,1.78,0.757,0.805,-0.335 (inactive),-0.141,-0.677,-0.79,-0.604,-0.377,0.547
C=CCN1C(=O)[C@@]2(O[C@@H](CCn3cc([C@H](O)c4ccccc4)nn3)[C@H]([Si](C)(C)c3ccc(OC)cc3)[C@H]2C)c2cc(N3CCC3=O)ccc21,1.43,0.0289,0.257,-0.429 (inactive),0.216,-0.0371,-0.0844,-0.296,-0.0607,0.289
O=C(NCc1ccccc1)[C@@H]1c2ccccc2C(=O)N(Cc2ccccc2C(F)(F)F)[C@H]1c1ccc(CO)cc1,1.61,-0.299,0.752,-0.452 (inactive),0.112,-0.076,-0.406,-0.45,-1.09,0.212
C=CCOC(=O)[C@H]1[C@@H]2C(=O)O[C@@H](c3ccccc3)[C@@H](c3ccccc3)N2[C@@H](c2ccc(OCCOC(=O)[C@@H]3C[C@@H]4C(=O)N5CCC[C@H]5C(=O)N4[C@@H]3c3ccc(O)cc3)cc2)[C@]12C(=O)Nc1ccc(I)cc12,0.637,-0.102,0.357,0.431 (inactive),0.53,0.195,0.482,0.594,1.39,0.372
CCOC(=O)C1=CC[C@@H](c2cccc(Cl)c2)N(S(=O)(=O)c2ccc(C)cc2)C1,0.925,0.419,0.877,-2.03 (inactive),0.674,0.0076,0.101,-0.0034,0.0677,0.539
CCCCC=C[C@@H](NC(=O)c1ccc(-c2ccccc2)cc1)c1ccccc1,0.379,0.0006,0.087,2.94 (inactive),0.462,1.08,0.0139,-0.203,0.381,0.183
[N-]=[N+]=NCc1ccccc1C[C@]1(C(N)=O)N=C(c2ccc(OCCCO)cc2)O[C@H]1c1ccccc1,1,0.774,0.827,-0.0612 (inactive),0.703,0.854,-1.17,-0.188,-1.14,-0.0778
[N-]=[N+]=Nc1ccccc1[C@@H]1OC(c2ccc(OCCCO)cc2)=N[C@]1(Cc1ccccc1)C(=O)NCC(O)CO (stereo not given in full),1.08,1.33,1.4,-1.37 (inactive),0.915,-0.216,-0.433,0.18,-0.647,1.09
CCCCC(O)C1C=CC2C(=O)N(c3ccccc3)C(=O)C2N1Nc1ccc(C(C)C)cc1 (stereo not given),0.562,-0.109,0.214,-0.479 (inactive),1.05,1.26,0.341,1.04,0.223,0.63
C=CCC(OC(C)=O)[C@@H]1[C@@H](N(Cc2ccc(-c3ccccc3)cc2)C(=O)Cc2ccc(F)cc2)c2cc(OCCCO)ccc2N1C(=O)Cc1ccc(OC)cc1 (stereo not given in full),-0.383,-0.129,0.0545,-0.599 (inactive),-0.0269,0.0082,-0.244,0.359,-0.139,1.14
CCOC(=O)C[C@H]1[C@H](OC(=O)Cc2ccc3c(c2)OCO3)[C@@H](NC(=O)Cc2ccc(OC)cc2)c2cc(OCCCO)ccc2N1C(=O)c1ccc2ccccc2n1,0.0382,-0.189,-0.265,-0.95 (inactive),0.355,0.415,0.516,-0.114,0.567,0.825
CC(C)N1C(=O)C[C@@](C(=O)NCCCN(C)C)(c2ccc([N+](=O)[O-])cc2)[C@H]1c1ccc(CO)cc1,-0.133,-0.253,0.692,0.313 (inactive),-0.532,-0.777,-0.496,-0.309,-0.197,0.698
COc1ccc([Si](C)(C)[C@@H]2[C@@H](CCn3cc([C@H](O)c4ccccc4)nn3)O[C@]3(C(=O)N(Cc4ccc(N5CCC5=O)cc4)c4ccccc43)[C@H]2C)cc1,0.453,-0.213,-0.0321,-0.619 (inactive),0.137,-0.364,-0.167,-0.0461,0.135,0.632
COC(=O)[C@@]1(Cc2ccc(OC)cc2)[C@H]2c3cc(C(=O)N(C)C)n(C[C@H](O)CO)c3C[C@H]2CN1C(=O)c1ccccc1,1.43,1.76,1.62,-0.872 (inactive),0.376,0.0885,-0.107,0.472,-1.18,1.39
CN(C)CCCCNC(=O)[C@@H]1C[C@@H]2C(=O)N[C@@H](Cc3ccccc3)C(=O)N2[C@@H]1c1cccc(OCCO)c1,0.769,0.0115,0.393,-1.88 (inactive),0.407,0.727,0.404,1.26,1.28,0.0765
COc1ccc([Si](C)(C)[C@H]2[C@H](CC(=O)N(CCO)Cc3ccccc3)O[C@@]3(C(=O)N(Cc4cccc(N5CCOC5=O)c4)c4ccccc43)[C@@H]2C)cc1,1.18,-0.21,0.0284,-2.44 (inactive),0.0549,0.616,0.232,0.324,0.179,0.81
C=CC[C@@]1(C(=O)N2CCOCC2)N=C(c2ccc(OCCCO)cc2)O[C@@H]1c1ccccc1CN=[N+]=[N-],0.706,0.906,1.18,1.02 (inactive),1.48,1.32,0.749,1.05,0.472,1.34
COCCOC(=O)N1C(=O)[C@@]2(c3ccccc31)[C@H](C(=O)N1CCN(c3ncccn3)CC1)[C@H]1C(=O)O[C@H](c3ccccc3)[C@H](c3ccccc3)N1[C@@H]2c1ccc(O)cc1,1.59,0.184,0.573,0.554 (inactive),0.745,0.53,0.0611,-0.11,0.278,-0.66
COC(=O)C(CC#Cc1ccc2c(c1)[C@]1(C(=O)N2)[C@H](c2ccccc2OCCO)N2[C@H](c3ccccc3)[C@H](c3ccccc3)OC(=O)[C@H]2[C@@H]1C(=O)NC[C@H](O)c1ccccc1)C(=O)OC,1.65,-0.378,0.702,-0.267 (inactive),0.928,1.26,0.361,0.682,0.521,0.897

# From PubChem BioAssay
